Experimental findings from PubChem BioAssay (NCI) are described below.

A short description of test [1]: NCI Yeast Anticancer Drug Screen. Data for the rad50 strain (AID 155).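 Note: 0% = growth of vehicle-only cultures of the same strain.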 The settings on record: S. cerevisiae rad50 strain growth inhibition; at 50.0 µM; hits give high values. An outline of the steps:
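DNA repair mutant yeast, compound exposure, growth read-out; inhibition is taken relative to vehicle.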

Test [2] can be described thus: NCI Yeast Anticancer Drug Screen. Data for the sgs1 mgt1 strain (AID 161).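 Note: 0% = growth of cultures given vehicle only.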 Particulars: S. cerevisiae sgs1 mgt1 strain, at 50.0 µM, hits give high values. An outline of the steps: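 Yeast cells carrying a defined DNA-repair defect were exposed to test compounds. Growth inhibition was measured relative to vehicle-treated controls.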
A short description of test [3]: NCI Yeast Anticancer Drug Screen. Data for the cln2 rad14 strain (AID 165).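 Note: 0% = growth equal to vehicle treated cultures.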 The settings on record: S. cerevisiae cln2 rad14 strain, at 50.0 µM, hits give high values. An outline of the steps: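 Strain: cln2 rad14 yeast, altered in cell cycle control and DNA damage repair. Read-out: growth inhibition vs vehicle.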
Test [4] in a line: NCI Yeast Anticancer Drug Screen. Data for the bub3 strain (AID 167). The settings on record: S. cerevisiae bub3 mutant strain, at 50.0 µM, hits give high values. The procedure, abridged:
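In this screen, a yeast mutant lacking normal mitotic checkpoint function is challenged with compound. Relative growth versus vehicle gives the inhibition value.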

Test [5] can be described thus: NCI Yeast Anticancer Drug Screen. Data for the mlh1 rad18 strain (AID 175). Particulars: S. cerevisiae mlh1 rad18 strain growth inhibition; at 50.0 µM; hits give high values. The procedure, abridged: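 A repair-deficient yeast strain is exposed to test compound, and growth is scored relative to vehicle-treated controls.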
The nature of test [6]: NCI Yeast Anticancer Drug Screen. Data for the mec2-1 strain (AID 157). Particulars: S. cerevisiae mec2-1 strain, at 50.0 µM, hits give high values. An outline of the steps: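 Compounds were applied to mec2-1 yeast cells. Their growth was then compared with that of vehicle-treated cultures to give growth inhibition.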

About 79,000 compounds went through this panel and 15% of them were active in at least one assay; those are over-represented in the sample as a whole. A number with no mark means an inactive call. Calls of active or inactive are those of the source. Cut-off read from the data, not from the text of the source: active = growth inhibition above about 70%; inactive = the rest.

With `CCOC(=O)Nc1nn[nH]n1`, the growth inhibition was 7.75% in test [1]; 32% in test [2]; 4.15% in test [3]; -4.95% in test [4]; 3.65% in test [5].

`O=C(N/N=C/c1ccccc1O)Nc1nn[nH]n1`: the growth inhibition was -15.8% in test [1]; 16.1% in test [2]; -7.8% in test [3]; 0.85% in test [4]; 9% in test [5].

Regarding `Nc1ccc(CC(=O)O)c(N)c1`, the growth inhibition in test [1] was 0.55%; in test [2], -4.6%; in test [3] it was -6.25%; in test [4] it was 4.6%; in test [5] it was -0.4%.

With `O=C(c1ccc(O)cc1)c1ccc(O)cc1`, the growth inhibition was 30.4% in test [1]; 15.2% in test [2]; -49.1% in test [3]; -9.15% in test [4]; 17.2% in test [5].

As for `CN(C)c1nc2c([nH]1)c(=O)n(C)c(=O)n2C`, the growth inhibition in test [1] is 22.4%; in test [2] it was 2.2%; in test [3], 5.2%; in test [4], -10.1%; in test [5], 5.45%.

For `O=C(Cc1nc2ccc([N+](=O)[O-])cc2nc1CC(=O)c1cccnc1)c1cccnc1`, the growth inhibition in test [1] was 14.3%; in test [2] it was -1.35%; in test [3] it was 15.2%; in test [4], -3.85%; in test [5] it was 9.6%.

In the case of `CC(=O)OCC1OC(OC2=C(CC=C(C)C)C(=O)c3ccccc3C2=O)C(OC(C)=O)C(OC(C)=O)C1OC(C)=O` (centres undefined), the growth inhibition is -7.2% in test [1]; -17.4% in test [2]; -15% in test [3]; -12.7% in test [4]; -6.6% in test [5].

In the case of `O=C(O)CNC(=O)c1ccccc1`, the growth inhibition is -46% in test [1]; -25.6% in test [2]; -50.1% in test [3]; -25% in test [4]; -47.6% in test [5].

Regarding `O=C(NN=C1CCCCC1)C(=O)NN=C1CCCCC1`, the growth inhibition is 34.1% in test [1], 13.5% in test [2], 10% in test [4] and 28.6% in test [5].

`Cc1cc(/C=C/c2ccc3cc(N(C)C)ccc3[n+]2C)c(C)n1-c1ccccc1`: the growth inhibition is 87.2% (active) in test [1], 92.8% (active) in test [2], 70.8% (active) in test [4] and 95.8% (active) in test [5].

As for `NC(=O)N/N=C\c1ccco1`, the growth inhibition in test [1] is 26.1%; in test [2], -13.3%; in test [3], -11.4%; in test [4], -14.3%; in test [5], 13.1%.

As for `O=C(CS)Nc1ccc2ccccc2c1`, the growth inhibition in test [1] is 3.5%; in test [2], 22%; in test [3], -36.9%; in test [4], -7.85%; in test [5], -1.15%.

As to `CC(=O)c1sc2c(c1OC(=O)c1ccc(Cl)cc1Cl)c(=O)n(-c1ccccc1)c(=S)n2-c1ccccc1`, the growth inhibition in test [1] is -3.95%; in test [2] it was -19.4%; in test [3] it was -5.65%; in test [4], -6.55%; in test [5], -3.85%.

With `COc1cc(CCN=Cc2ccccc2O)c([N+](=O)[O-])cc1OC`, the growth inhibition is -3.6% in test [1]; 16.1% in test [2]; 11.7% in test [3]; -7.05% in test [4]; -2.35% in test [5].

Regarding `O=C(O)CCC(NC(=O)OCc1ccccc1)C(=O)O` (centres undefined), the growth inhibition is -4.05% in test [1]; -8.45% in test [2]; 9.55% in test [3]; -21.2% in test [4]; -5.15% in test [5].

Turning to `COc1cc(C2c3cc4c(cc3C3OC(=O)C2C3CO)OCO4)cc(OC)c1OC` (centres undefined), the growth inhibition is -7.4% in test [1], 6.25% in test [3], -19.5% in test [4] and -3.85% in test [5].

With `CC1=CC(=O)c2ccccc2C1=O`, the growth inhibition in test [1] is 14.4%; in test [2] it was 0.1%; in test [3], 13.2%; in test [4] it was 25.6%; in test [5], 18.2%.

On to `Cc1cc(N2CCC(N3CCCC3)CC2)nc(/N=C(\N)Nc2ccc(Cl)c(Cl)c2)n1`, for which the growth inhibition is 18.1% in test [1]; -6.05% in test [2]; -3.7% in test [3]; 4% in test [4]; 34% in test [5].

For the compound `Cc1ccccc1C1N=C2Oc3ccccc3C=C2C(=O)N1` (centres undefined), the growth inhibition in test [6] is -11.8%; in test [2] it was 0.6%; in test [3], -9.55%; in test [4] it was -17.4%; in test [5] it was -32.5%.

On to `O=[N+]([O-])c1cccc2nsnc12`, for which the growth inhibition is 63.5% in test [1]; 53.8% in test [2]; 16.6% in test [3]; -8.15% in test [4]; 43.6% in test [5].

On to `NC(C(=O)O)c1ccc([N+](=O)[O-])cc1` (centres undefined), for which the growth inhibition in test [1] is -0.45%; in test [3], 7.25%; in test [4], -0.4%; in test [5] it was -14.7%.

On to `CN(c1ccccc1)c1ncnc2c1ncn2C`, for which the growth inhibition is 2.65% in test [1]; 1.75% in test [2]; -4.7% in test [3]; 29.9% in test [4]; 4.1% in test [5].

In the case of `Cc1ccc(O)c(C(=O)c2ccccc2)c1`, the growth inhibition in test [1] was 4.3%; in test [2], 12.5%; in test [3], -8.8%; in test [4], -3.65%.

Consider `COc1cc2c(cc1OC)[C@H](C(=O)O)[C@@H](c1ccc(OC(C)C)c(OC)c1)N(C)C2=O`, for which the growth inhibition in test [1] is 6.05%; in test [2] it was 7.2%; in test [3], -15.2%; in test [4] it was 15.4%; in test [5], -9.05%.

For the compound `OC1OC(COC(c2ccccc2)(c2ccccc2)c2ccccc2)C(O)C(O)C1O` (centres undefined), the growth inhibition is -11.9% in test [1]; -16.6% in test [2]; 14.4% in test [3]; -3.7% in test [4]; -17% in test [5].

On to `CCCCC/C=N/Nc1nc(C)cc(=O)[nH]1`, for which the growth inhibition in test [1] is 4.85%; in test [2], -8.95%; in test [3], 15.7%; in test [4], -2.9%; in test [5] it was 4.4%.

Take `NCCC(=O)c1ccc(Cl)cc1`: the growth inhibition in test [1] was 45.4%; in test [2], 6.8%; in test [3], 4.45%; in test [4] it was -9.6%; in test [5], 19.8%.

In the case of `CCCCOC(=O)c1ccc(C(C)C)cc1`, the growth inhibition was 8.85% in test [1]; 8.65% in test [2]; -19.4% in test [3]; 7.55% in test [4]; 4.35% in test [5].

On to `CN(C)c1ccc(S(=O)(=O)O)cc1`, for which the growth inhibition in test [1] was 1.3%; in test [2], 6.65%; in test [3], 10%; in test [4], 2.55%; in test [5], 21.9%.

Consider `CC(=O)OCCC(C)CCC=C(C)C` (centres undefined), for which the growth inhibition in test [1] is 14.7%; in test [6], 19.1%; in test [4] it was -16.9%; in test [5], 2.4%.

With `Oc1ccccc1O`, the growth inhibition is 11.7% in test [1]; 8.85% in test [2]; -11.7% in test [3]; -1.6% in test [4]; 8.25% in test [5].

As for `FC(F)(F)c1ccc2c(c1)N(CCCN1CCN(C3CC3)CC1)c1ccccc1S2`, the growth inhibition is 99.3% (active) in test [1]; 99.7% (active) in test [2]; 99% (active) in test [3]; 99% (active) in test [4]; 99.5% (active) in test [5].

As for `CC(=O)C1CCCCC1`, the growth inhibition was 26.7% in test [1]; 4.5% in test [2]; 11.7% in test [3]; 1.2% in test [4]; 16.8% in test [5].
